# DT40 TDP1 CPT – growth inhibition of DT40 Tdp1-/-;hTDP1 cells with camptothecin (screen for TDP1 inhibitors) | chicken DT40 Tdp1-/-;hTDP1 cells + 20 nM CPT, ATP luminescence, 48 h | actives 12% (n = 420,000) | Potency, µM (highest dose often 46.2 µM), for inactives: at the top dose activity change, negative = growth inhibition, hits mostly inhibitors | AID 686979; also: potency is read from the fitted curve at half-maximal effect; % is scaled to controls: 0 for no effect and ±100 for the full control effect; nearly all actives have a fitted effect of over 55% in size
#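 Cell growth measured by CellTiter-Glo luminescence after a minimum 48 h, 37 C compound exposure with 20 nM CPT in Tdp1-knockout DT40 cells stably expressing hTDP1, seeded 400/well; qHTS titration format.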
# TDP1 block – TDP1 (human) enzyme inhibition. AID 485290. Potency, µM (doses to about 130 µM), for the others: at the highest dose activity change, negative = inhibition, most hits filed as inhibitors. actives 0.28% (n = 350,000). recombinant TDP1, AlphaScreen DNA substrate cleavage. Q9NUW8; also: potency is read from the fitted curve at half-maximal effect; % is scaled to controls: 0 for no effect and ±100 for the full control effect; nearly all actives have a fitted effect of over 40% in size
# Target sequence (Q9NUW8 whole entry, looked up): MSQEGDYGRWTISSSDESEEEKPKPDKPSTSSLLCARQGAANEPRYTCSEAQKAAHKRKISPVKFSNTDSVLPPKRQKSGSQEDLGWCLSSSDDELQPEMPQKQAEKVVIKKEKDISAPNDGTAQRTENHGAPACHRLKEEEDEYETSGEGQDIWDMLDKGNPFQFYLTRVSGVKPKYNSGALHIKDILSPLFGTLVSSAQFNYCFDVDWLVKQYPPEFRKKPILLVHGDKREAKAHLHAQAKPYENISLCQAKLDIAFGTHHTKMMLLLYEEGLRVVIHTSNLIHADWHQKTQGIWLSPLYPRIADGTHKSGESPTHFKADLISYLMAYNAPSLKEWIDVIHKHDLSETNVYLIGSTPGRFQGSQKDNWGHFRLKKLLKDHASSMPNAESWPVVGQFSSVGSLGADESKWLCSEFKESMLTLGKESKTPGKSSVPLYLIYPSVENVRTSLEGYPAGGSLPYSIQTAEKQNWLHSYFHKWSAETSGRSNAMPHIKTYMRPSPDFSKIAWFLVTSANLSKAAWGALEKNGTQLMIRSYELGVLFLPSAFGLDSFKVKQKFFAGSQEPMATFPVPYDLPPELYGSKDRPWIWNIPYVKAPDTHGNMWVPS
#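 Compounds were preincubated with Tdp1 (1 nM final) for 15 min at room temperature before substrate (15 nM final) started a 5 min reaction; beads (10 ug/ml final) were then added for 10 min before AlphaScreen detection.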
# IL-1B inflam inh – inflammasome signaling inhibition, IL-1 beta readout; THP-1 LPS/ATP IL-1B secretion, AlphaLISA, 16 h; active compounds read low; activity change, % at 57.5 µM; actives 4.7% (n = 360,000); AID 743279; in the data active = activity change below about -50%; inconclusive = mostly about -30% to -49%; also: % is scaled to controls: 0 for no effect and ±100 for the full control effect
#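 THP-1 cells pretreated 1 hr with compounds (up to 57.5 uM final), then stimulated with LPS (250 ng/mL final) plus ATP (1.25 mM final); secreted IL-1B measured by AlphaLISA after 16 hr, decreased signal indicating inhibition.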
# DT40 TDP1 no CPT – qHTS for Inhibitors of human tyrosyl-DNA phosphodiesterase 1 (TDP1): qHTS in cells in absence of CPT; Potency, µM (highest dose often 46.2 µM), without a hit: at the top dose activity change, negative = growth inhibition, usual class: inhibitors; DT40 Tdp1-/- hTDP1 cells, no CPT, ATP luminescence, 48 h; AID 686978, 2013; actives 15% (n = 420,000); also: potency is read from the fitted curve at half-maximal effect; % is scaled to controls: 0 for no effect and ±100 for the full control effect; nearly all actives have a fitted effect of over 55% in size
#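 Chicken DT40 Tdp1-/- cells stably complemented with human TDP1 were seeded at 400 cells/well with DMSO in place of 20 nM camptothecin. After compound pinning, cells grew at least 48 hr at 37 °C; viability read by CellTiter-Glo luminescence.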
# HepG2 tox-1 – counter-screen for TGF-b inhibitors: cytotoxicity in HepG2 cells | HepG2 CAGA-GFP viability, ATP luminescence, 18 h | Potency, µM (top dose mostly 46.1 µM), for inactives: top-dose activity change, negative = cytotoxicity, hits mostly cytotoxic | actives 0.76% (n = 410,000) | AID 588856; also: potency is read from the fitted curve at half-maximal effect
#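 HepG2 CAGA-GFP cells (1000/well, DMEM with 1% FBS) received compound, then TGF-beta at 500 pg/mL final, and were incubated 18 hours at 37 degrees C. Viability was read by CellTiter-Glo luminescence. Media-only wells were set as complete cell-killing and DMSO as no toxicity.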
# TGFb SMAD3 inh – blocks TGF-b signaling; AID 588855; HepG2 CAGA-GFP TGF-b/SMAD3 reporter, GFP fluorescence, 18 h; TGF-beta stimulated, 500 pg/mL final; Potency, µM (highest dose often 46.1 µM), for the others: top-dose activity, negative = inhibition, hits mostly inhibitors; actives 1.2% (n = 410,000); also: potency is read from the fitted curve at half-maximal effect; % is scaled to controls: 0 for no effect and ±100 for the full control effect; nearly all actives have a fitted effect of over 65% in size
#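 Per well, imaged GFP fluorescence of HEPG2 CAGA-GFP cells gives the signal; cells get compound, then TGF-beta (500 pg/mL final), 18 h at 37 degrees C; %Activity versus -TGF-beta and +DMSO controls.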
# TGFb confirm – confirmation of TGF-b signaling inhibitors in HepG2 reporter cells | shares compounds with TGFb SMAD3 inh | HepG2 CAGA-GFP TGF-b reporter, GFP fluorescence, 18 h; cells stimulated with TGF-beta, 500 pg/mL | Potency, µM (top dose mostly 46.1 µM), inactives show top-dose activity, negative = inhibition, most hits filed as inhibitors | AID 720534 | actives 63% (n = 1,600); also: potency is read from the fitted curve at half-maximal effect; % is scaled to controls: 0 for no effect and ±100 for the full control effect; nearly all actives have a fitted effect of over 65% in size
# HepG2 tox-2 – toxic to HepG2 cells in TGF-b counterscreen; HepG2 CAGA-GFP viability, ATP luminescence, 18 h; cells stimulated with TGF-beta, 500 pg/mL; shares compounds with TGFb SMAD3 inh; actives 27% (n = 1,600); Potency, µM (titrated, usually from 46.1 µM), for inactives: at the highest dose activity, negative = cytotoxicity, hits mostly inhibitors; also: potency is read from the fitted curve at half-maximal effect; % is scaled to controls: 0 for no effect and ±100 for the full control effect; nearly all actives have a fitted effect of over 70% in size
# TGFb CCL64 inh – TGF-b inhibition, CCL64 orthogonal assay; shares compounds with TGFb SMAD3 inh; CCL64 CAGA-GFP reporter, TGF-b stimulated, GFP fluorescence, 18 h; Potency, µM (highest dose often 46.1 µM), for the others: at the top dose activity, negative = inhibition, hits mostly inhibitors; actives 41% (n = 1,600); AID 720536; also: potency is read from the fitted curve at half-maximal effect; nearly all actives have a fitted effect of over 65% in size
# TGFb COP inh – TGF-b inhibition validated with COP promoter; shares compounds with TGFb SMAD3 inh; HepG2 COP-GFP TGF-b reporter, GFP fluorescence, 18 h; cells stimulated by added recombinant TGF-beta; Potency, µM (top dose mostly 46.1 µM), for inactives: at the top dose activity, negative = inhibition, hits mostly inhibitors; actives 3% (n = 1,600); also: potency is read from the fitted curve at half-maximal effect; nearly all actives have a fitted effect of over 70% in size
# Starred values were filed as active, the others as inactive; ? = inconclusive; . = no result shown; [ ] = dose if it differs, or a comment. Sampled rows, rich in hits. Any-hit rate of the full collection: about 19%. Unless noted, calls follow the shape of the dose curve; as a rule, active = well fitted curve in the direction sought with a large enough effect; inconclusive = small, poorly fitted or top-dose-only effect, or another doubt; inactive = no such curve, though single readings can be large; an effect the other way counts as inactive or inconclusive.
SMILES,DT40 TDP1 CPT,TDP1 block,IL-1B inflam inh,DT40 TDP1 no CPT,HepG2 tox-1,TGFb SMAD3 inh,TGFb confirm,HepG2 tox-2,TGFb CCL64 inh,TGFb COP inh
O=C(NCC1COc2ccccc2O1)c1cccc(S(=O)(=O)NCc2ccccc2)c1 (centres undefined),?,.,-24,?,-26%,-12%,.,.,.,.
O=S(=O)(c1ccc2c(c1)CCCC2)N1CCN(c2nc(-c3cccs3)nc3ccccc23)CC1,?,2%,.,?,-2%,28%,.,.,.,.
N#C/C(=C\c1ccc(Sc2nc3ccccc3[nH]2)o1)c1ccccc1,?,7%,-73*,18µM*,52%,10µM*,9.2µM*,?,?,47%
COc1ccc(-c2cc(N)n(S(=O)(=O)c3c(F)c(F)c(F)c(F)c3F)n2)cc1OC,0.18µM*,9%,-87*,0.82µM*,8.9µM*,4µM*,2.6µM*,8.2µM*,2.9µM*,?
CCCC(=O)NC(=S)Nc1cccc(Cl)c1N1CCCCC1,?,2%,64,?,-87%,7.9µM*,15µM*,?,?,51%
O=C(COC(=O)c1n[nH]c2ccccc12)NC(=O)NC1CCCC1,?,0%,12,-23%,-3%,-27%,.,.,.,.
COc1cccc(C2c3c(ncn(-c4ccc(NC(C)=O)cc4)c3=N)Oc3ccc4ccccc4c32)c1 (centres undefined),.,3%,.,.,.,.,.,.,.,.
Cc1ccc(NC(=O)CC(=O)c2ccc([N+](=O)[O-])cc2)cc1S(=O)(=O)Nc1cccc(Cl)c1,-29%,-3%,-2,11%,-50%,?,.,.,.,.
Cc1cccc(NS(=O)(=O)c2ccc(-c3cnc(C4CC4)o3)cc2)c1C,0.0073µM*,5%,84,0.01µM*,-25%,14µM*,1.8µM*,?,4.1µM*,18%
CC(C)CCNC(=O)C(c1ccco1)N(Cc1cccs1)C(=O)Cn1nnc2ccccc21 (centres undefined),26µM*,4%,-27,?,18%,7.1µM*,?,9%,?,1%
COc1ccc(CCNS(=O)(=O)c2ccc3c(c2)CC(C)N3C(=O)C2CC2)cc1OC (centres undefined),?,.,?,?,-18%,-7%,.,.,.,.
O=[N+]([O-])c1ccc(NS(=O)(=O)c2ccc(Cl)c(Cl)c2)cc1,9.2µM*,.,-27,10µM*,-9%,10µM*,10µM*,7.3µM*,?,82%
CCCN1C2=NCCCN2c2ccccc21,2%,-1%,22,-6%,21%,-13%,.,.,.,.
CNC(=O)Nc1ccc2nc(C)sc2c1,-30%,-4%,-10,-15%,0%,-11%,.,.,.,.
CC(NC(=O)COC(=O)/C=C/c1ccc2c(c1)OCO2)c1ccccc1 (centres undefined),0%,2%,16,-8%,-18%,0%,.,.,.,.
COc1ccc2c(c1)sc1nc(-c3ccccc3)cn12,0.52µM*,.,?,0.92µM*,-69%,10µM*,?,?,15µM*,-15%
Oc1ccc(C[C@H]2CNC(=S)N2CC2CCCN2C[C@H](Cc2ccccc2)N2C[C@H](Cc3ccc(O)cc3)N(CCc3ccccc3)C2=S)cc1 (some centres undefined),23µM*,.,?,23µM*,2%,7.9µM*,5.8µM*,?,9.2µM*,62%
N#CC(c1cccc(Cl)c1)c1ccc2c(C(F)(F)F)cc(C(F)(F)F)nc2n1 (centres undefined),1.5µM*,8%,-105*,1.6µM*,-49%,1.3µM*,0.37µM*,1.3µM*,1.2µM*,15%
Cc1ccc(NC(=O)CN(C)C(=O)c2cc(-c3ccccc3)nn2-c2ccccc2)cc1,?,7%,3,?,-1%,11µM*,18µM*,-22%,16µM*,9%
Cc1cccc(S(=O)(=O)c2cn(C)c3cc(N4CCCCCC4)c(F)cc3c2=O)c1,6%,4%,.,-11%,-12%,-13%,.,.,.,.
COc1ccc(NS(=O)(=O)c2ccc(OC)c(N(C)S(=O)(=O)c3ccc(Cl)cc3)c2)cc1,10µM*,6%,-83*,6.5µM*,-26%,10µM*,7.3µM*,?,?,37%
Nc1ccccc1[N+](=O)[O-],.,9%,.,.,.,.,.,.,.,.
CCCCn1c(N)nc2ccccc21,?,2%,10,?,1%,9%,.,.,.,.
CC(=NNC(=S)N1CCCC1)c1ccccn1,-83%,.,77,-90%,-22%,?,?,?,?,-14%
CCOC(=O)/C=C/C(=O)OCC(=O)Nc1ccc(C)cc1,-24%,-4%,-18,?,-17%,-24%,.,.,.,.
Nc1ccc(C(=O)N/N=C/c2cn(Cc3ccc(F)cc3)c3ccccc23)cc1,-26%,7%[56.1 µM],?,-10%,-13%,7.9µM*,5.8µM*,2.1µM*,-1%,20%

# Screening data as filed in PubChem BioAssay.
